The source of these data is PubChem BioAssay AID488969 (Vanderbilt High Throughput Screening Facility, 2010).

Whole data set: some 110,000 compounds, median “z-score” near -0.1, cut for the highest 2% near 2. Only a selection was taken, and the highest values are over-represented in it overall. Calls of active or inactive are those of the source.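 The calls were made as follows: active = z-score in the third read window above 3 or below -3; inactive = the rest.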

For the assay, the target named is Metabotropic glutamate receptor 8 (Rattus norvegicus) (UniProt P70579). Description: rat mGluR8 modulators via GIRK flux, primary screen, cell-based, thallium flux, HTS (AID 488969). The note with it: HEK293 rat mGluR8, GIRK (G protein-gated inwardly rectifying potassium channel) thallium flux, FluoZin2; at 10 µM; stronger effect = higher value; submaximal glutamate (EC20) added with thallium.
Metabotropic glutamate receptor 8 (Rattus norvegicus), sequence (P70579 whole entry, looked up): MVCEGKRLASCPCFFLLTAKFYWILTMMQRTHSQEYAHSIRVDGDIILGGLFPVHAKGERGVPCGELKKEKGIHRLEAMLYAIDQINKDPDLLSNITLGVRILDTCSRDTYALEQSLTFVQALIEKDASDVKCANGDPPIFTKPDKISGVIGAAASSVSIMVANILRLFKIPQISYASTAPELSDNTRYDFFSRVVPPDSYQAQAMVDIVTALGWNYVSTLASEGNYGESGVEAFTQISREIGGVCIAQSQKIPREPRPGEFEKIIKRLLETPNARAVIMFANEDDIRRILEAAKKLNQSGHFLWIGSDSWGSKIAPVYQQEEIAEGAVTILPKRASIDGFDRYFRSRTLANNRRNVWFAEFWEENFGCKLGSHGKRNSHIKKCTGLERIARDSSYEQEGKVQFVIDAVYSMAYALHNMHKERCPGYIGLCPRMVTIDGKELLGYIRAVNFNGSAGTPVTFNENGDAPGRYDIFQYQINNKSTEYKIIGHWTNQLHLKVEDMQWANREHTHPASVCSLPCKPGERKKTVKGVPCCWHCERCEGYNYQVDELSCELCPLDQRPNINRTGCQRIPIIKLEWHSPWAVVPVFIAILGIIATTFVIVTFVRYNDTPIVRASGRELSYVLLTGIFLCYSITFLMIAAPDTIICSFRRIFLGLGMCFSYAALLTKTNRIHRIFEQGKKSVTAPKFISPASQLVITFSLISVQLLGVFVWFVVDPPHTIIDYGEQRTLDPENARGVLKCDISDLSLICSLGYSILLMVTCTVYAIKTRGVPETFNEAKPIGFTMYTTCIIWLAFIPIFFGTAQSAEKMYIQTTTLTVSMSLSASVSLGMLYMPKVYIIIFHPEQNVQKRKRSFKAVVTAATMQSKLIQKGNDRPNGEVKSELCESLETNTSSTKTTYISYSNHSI
As for `CN1C(=O)c2ccc(NC(=O)c3ccc(N4CCCCC4)c([N+](=O)[O-])c3)cc2C1=O`, the z-score is -0.139. Take `CNc1ccc(Br)cc(C(=O)/C=C/c2ccc(OC)cc2)c1=O`: the z-score was 0.019. `O=C(CCn1nc(-c2ccccc2)ccc1=O)N1CCOCC1` returned a z-score of 0.676. The figure for `Cc1nn(C)c(Cl)c1NC(=O)OCc1ccccc1` is -0.064. In the case of `O=C(Nc1nncs1)C1COc2ccccc2O1` (stereo not drawn), the z-score was 0.542. For the compound `C/C(=N\NC(=S)Nc1ccc(F)cc1)c1ccc2c(c1)OCCO2`, the z-score is 6.87 (active).

`CCOC(=O)c1cnc(-c2ccccc2)nc1Oc1ccc(C)cc1` came in with a z-score of 2.4.

As for `COc1ccc(C2c3c(ncn(CCN4CCOCC4)c3=N)Oc3ccc4ccccc4c32)cc1OC` (stereo not drawn), the z-score was 0.922. Take `COc1ccc(C(=O)NC(=S)NCCO)cc1Br`: the z-score was 4.72 (active). With `CCN(CC)S(=O)(=O)c1cccc(-c2n[nH]c(=S)n2/N=C/c2ccc(C(=O)OC)cc2)c1`, the z-score was 3.19 (active). `COc1ccc(N2CCc3c(C)nc4c(OC)cc(OC)cc4c32)c(OC)c1`: the z-score amounted to 0.775. `Cc1ccc2nc(SCC(=O)Nc3ccc4c(c3)OCCO4)[nH]c2c1` displayed a z-score of -0.404. The figure for `CC(=O)Nc1ccc(OCC(O)CN2C(C)CCCC2C)cc1` (stereo not drawn) is -0.417. In the case of `COC(=O)c1ccccc1NC(=S)N(Cc1ccc2c(c1)OCO2)Cc1cc2cc(OC)ccc2[nH]c1=O`, the z-score was -0.529.

`CCn1cnc2sc(C(=O)Nc3ccc4c(c3)OCO4)c(C)c2c1=O`: the z-score was -0.145.

In the case of `C=C(C)C1CC=C(C)/C(=N/NC(=O)COc2ccc(C)cc2)C1` (stereo not drawn), the z-score turned out to be 1.47. The compound `Cc1ccc(/C=N/NC(=O)c2cc3c(ccc4ccccc43)o2)cc1[N+](=O)[O-]` came in with a z-score of -0.185.

In turn, `CCCc1cc(=O)[nH]c(/N=C(/NC(=O)c2ccccc2)Nc2ccc3c(c2)OCCO3)n1` yielded a z-score of -0.0513. The figure for `COc1ccc(/C=N/NC(=O)CSc2nnc(C)n2-c2ccccc2)c(OC)c1OC` is -0.14; for `Cc1ccc(/C=N/c2sc3c(c2C#N)CCCCC3)o1` it is -0.0448.

`O=c1[nH]cnc2scc(-c3ccccc3)c12` registered a z-score of 0.259. The compound `CCCC(=O)Nc1c(-c2ccc(OC)cc2)c(=O)c2ccccc2n1C` registered a z-score of -0.253. The figure for `COc1ccc(S(=O)(=O)N2CCCCC2)cc1NC(=O)c1ccc2ccccc2n1` is -0.376; for `O=C(C1CCN(S(=O)(=O)N2CCOCC2)CC1)N1CCc2ccccc21` it is -1.37; for `CC1(c2ccccc2)CC(C)(C)N2C(=O)/C(=C3\SC(=S)NC3=O)c3cccc1c32` (stereo not drawn) it is 5.26 (active). With `O=C(/C=C/Nc1ccccc1)c1ccccc1` the figure was 0.219; with `CCSc1nnc(NC(=O)C2CCN(S(=O)(=O)c3ccccc3C(F)(F)F)CC2)s1`, -0.565; with `O=C(Cn1nnc(-c2ccccc2)n1)NCc1ccco1`, 0.185.

`O=C(CO/N=C/c1ccccc1O)N1CCc2ccccc21`: the z-score is -0.0476. Turning to `COc1ccc(OCC(=O)N/N=C(\C)c2ccc(-n3ccnc3)cc2)cc1`, the z-score is -0.334. `CC(NC(=O)NC1CCCCC1)C(c1cccs1)N1CCN(Cc2ccccc2)CC1` (stereo not drawn): the z-score is -1.18. Take `CCn1c(O)c(N=NC2=NC(=O)CS2)c2cc(C)ccc21`: the z-score came out at 2.24. The figure for `S=C(NCc1ccco1)Nc1cccc(Cl)c1` is 0.899; for `COc1ccccc1N1CCN(C(=O)c2cc(-c3ccco3)on2)CC1` it is -0.34; for `CCOC(=O)c1c(-c2ccccc2)csc1NC(=O)c1nn(CC)cc1Br` it is -0.101. With `CCc1nnc(NC(=O)CSc2nc(-c3ccc(F)cc3)cc(-c3ccccc3)c2C#N)s1`, the z-score worked out at 2.35. With `Cc1ccc(Cl)cc1NC(=O)c1cnn2c1NC(c1ccco1)CC2C(F)(F)F` (stereo not drawn), the z-score worked out at -0.148. With `CCCn1nnc(NC(=O)c2ccc(Cl)cc2Cl)n1`, the z-score was -0.0896. Consider `CC(Oc1cccc(Cl)c1)C(=O)Nc1ccc([N+](=O)[O-])cn1` (stereo not drawn), for which the z-score was -0.576. With `NS(=O)(=O)c1ccc(CCNC(=O)CNC(=O)C2CCCCC2)cc1` the figure was -0.063; with `CC(C)(C)c1ccc(S(=O)(=O)NCC(=O)N2CCN(C(=O)c3ccco3)CC2)cc1`, -0.0781. As to `CCOc1ccc2c(c1)c(C(C)=O)c(C)n2-c1ccccc1`, the z-score was -1.1. The figure for `COc1ccc2occ(C(=O)c3ccc(N=C(C)N(C)C)cc3)c2c1` is 3.46 (active); for `O=C(Nc1ccccc1)c1ccc(N2CCN(c3ccccc3)CC2)c(S(=O)(=O)N2CCOCC2)c1` it is -0.142; for `COC(=O)c1ccc(NC(=O)C23CCC(C)(C(=O)O2)C3(C)C)cc1` (stereo not drawn) it is 2.35.

`CCc1cccc(NC(=O)C2CCCC2)c1` showed a z-score of 0.366. Compound `CCOc1ccccc1C1CC(c2ccc(F)cc2)Nc2nc(N)nn21` (stereo not drawn) had a z-score of -0.0345. Compound `Cc1cc(/C=C2\SC(=S)NC2=O)c(C)n1C` displayed a z-score of -0.121.

Turning to `CCN(CC)CCN1C(=O)c2oc3ccccc3c(=O)c2C1c1ccc(F)cc1` (stereo not drawn), the z-score is 4.39 (active). `O=c1c2oc3ccccc3c2[nH]c(=S)n1-c1ccccc1`: the z-score was 0.645.

`CC1CCCCC1NC(=O)CSCC(=O)O` (stereo not drawn): the z-score is -0.0424. As to `Cc1ccccc1Nc1nc(-c2ccccc2)c(C(=O)Nc2cccnc2)s1`, the z-score stood at 0.177.

`O=C(NC1(C(F)(F)F)NC(=O)N(Cc2cccnc2)C1=O)c1ccccc1` (stereo not drawn) displayed a z-score of 1.13. As for `CCC(=O)NC(=S)Nc1cccc(NC(=O)c2ccc(Cl)cc2Cl)c1`, the z-score came to 0.179.

Regarding `Cc1nn(C(=O)c2nn(C)cc2Cl)c(C)c1Br`, the z-score stood at 0.0765. In the case of `Cc1ccc(C)c(Nc2c([N+](=O)[O-])cc(C(=O)N3CC(=O)Nc4ccccc43)cc2[N+](=O)[O-])c1`, the z-score was 4.62 (active).

With `COc1ccc2nc(NC3=NC(C(=O)Nc4ccc(C)cc4)CC(=O)N3)nc(C)c2c1` (stereo not drawn), the z-score is -0.114.

In the case of `Cc1cccc(OCC(O)Cn2c(=N)n(CCN3CCCCC3)c3ccccc32)c1` (stereo not drawn), the z-score is 5.06 (active). `CCOC(=O)c1c(C)[nH]c(C(=O)/C(C#N)=C/c2ccc(OC(F)F)c(OC)c2)c1C` registered a z-score of -0.315.

Take `CCC(C(=O)Nc1nc(C)cs1)c1ccccc1` (stereo not drawn): the z-score worked out at -0.691. The figure for `S=C1NC(c2ccccc2)=NCN1c1ccccc1` is 0.145; for `CN(Cc1ccccc1F)c1nc(-c2cccs2)nc2ccccc12` it is 0.11. In turn, `Cc1nn(C(=O)c2ccccc2)c2c1C(=O)CC(C)(C)C2` gave a z-score of 2.47. In turn, `CCOC(=O)Cc1csc(NC(=O)c2ccncc2)n1` came in with a z-score of -0.235. With `Cc1cc(-c2n[nH]c(=S)n2/N=C/c2ccc(C)s2)n[nH]1` the figure was -0.0648; with `COc1ccc(C2CC(=O)C=C(NCCC(C)C)C2)cc1` (stereo not drawn), 0.226. The compound `O=C(/C=C/c1ccc(OCc2ccccc2)c(OCc2ccccc2)c1)c1cccnc1` displayed a z-score of 0.691. With `CNC(=S)Nc1ccc(OC)c(OC)c1` the figure was 0.0698; with `CSc1ccccc1NC(=O)c1ccoc1C`, -0.082; with `CCC1CCCCN1C(=O)c1cc2cc(Br)ccc2oc1=O` (stereo not drawn), 7.8 (active). The figure for `COC(=O)c1ccccc1NC(=O)C1CC(=O)N(c2ccc(F)cc2)C1` (stereo not drawn) is 2.15; for `COc1ccc2c(c1)c(=O)oc1cc(OCC(=O)NC3CCCCC3)ccc12` it is 0.0339. With `CSc1nnc(Nc2ccccc2C)s1` the figure was -0.0316.
